Laboratory results taken from PubChem BioAssay.
Results filed as inconclusive are left out. Active and inactive are the calls of the source. Rule as the data show it, unless noted: active = percent of DMSO control GFP below about 86%; inactive = the rest, inconclusive results apart.

Key:
[1] = yeast TOR pathway RPL19A-GFP modulators, primary screen, cell-based, S. cerevisiae, multiplex flow cytometry (AID 1862);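 also: lower values mimic rapamycin by blocking the RPL19A rise seen in DMSO cells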; settings: S. cerevisiae RPL19A-GFP strain, flow cytometry fluorescence, 3 h; at 10 µM; stronger effect = lower value
[2] = modulators of MEP2-GFP levels in yeast, primary screen, S. cerevisiae, multiplex flow cytometry (AID 1867;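 active = GFP response, as percent of the DMSO control, above the screen-wide mean plus 3 SD, about 139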;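 also: median GFP channel fluorescence of barcode-gated MEP2-GFP cells measured by flow cytometry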); settings: S. cerevisiae MEP2-GFP strain, 3 h, at 10 µM, stronger effect = higher value, 100% means same as DMSO wells
[3] = modulators of CIT2-GFP expression in yeast, primary screen, S. cerevisiae, GFP fusion, multiplex flow cytometry (AID 1870;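 active = percent response above a set limit, the screen-wide mean plus 3 SD, cut at about 130% in these data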;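 also: barcoded CIT2-GFP strain pooled with four other GFP strains with rapamycin as positive control; median GFP fluorescence per well over plate mean of DMSO wells so 100% = DMSO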); settings: 3 h, at 10 µM, stronger effect = higher value
[4] = modulators of LAP4-GFP expression in yeast, primary screen, S. cerevisiae, multiplex flow cytometry (AID 1873;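 active = GFP signal, as percent of the solvent control, above the screen mean plus 3 SD, about 149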); settings: 3 h, at 10 µM, stronger effect = higher value
[5] = modulators of AGP1-GFP expression in yeast TOR pathway, primary screen, cell-based, multiplex flow cytometry, S. cerevisiae (AID 1887;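 active = GFP signal above the screen-wide mean plus 3 SD, that is over about 124.5% of the solvent control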;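 also: AGP1-GFP fusion strain of S. cerevisiae within a five-strain barcoded multiplex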); settings: 3 h, at 10 µM, stronger effect = higher value
[6] = RPL19A-GFP modulators, yeast TOR pathway, confirmation, cell-based, S. cerevisiae, flow cytometry, cherry picks, mother/daughter gates (AID 2270;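 active = GFP response below 50% of the DMSO control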); settings: S. cerevisiae RPL19A-GFP strain, 3 h, at 10 µM, stronger effect = lower value, 100 = same GFP as DMSO wells
[7] = LAP4-GFP expression modulators in yeast, confirmation, cell-based, cherry picks, flow cytometry, mother/daughter gates (AID 2271;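 active = GFP response above 150% of the DMSO control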;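 also: ratio of sample to DMSO plate mean so 100% equals DMSO level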); settings: S. cerevisiae LAP4-GFP strain, 3 h, at 10 µM, stronger effect = higher value, 100 means same as DMSO control
[8] = modulators of MEP2-GFP levels in yeast, confirmation, S. cerevisiae, flow cytometry GFP, cherry picks (AID 2272;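 active = GFP response above 150% of the DMSO control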;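 also: ratio of well signal to plate DMSO mean so 100% equals DMSO level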); settings: S. cerevisiae MEP2-GFP strain, 3 h, at 10 µM, stronger effect = higher value
[9] = modulators of CIT2-GFP expression in yeast, confirmation, S. cerevisiae, GFP fusion, cherry picks, mother/daughter gates (AID 2274;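 active = GFP response above 150% of the DMSO level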); settings: S. cerevisiae CIT2-GFP strain, flow cytometry, 3 h, at 10 µM, stronger effect = higher value
[10] = inhibitors of CD8+ T cell-vesicle binding, pilot screen, LFA-1/ICAM-1 modulator project, MLPCN validation set, flow cytometry (AID 2523;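 active = response below a set limit, under 55% cells CD8-positive and vesicle-bound, and CD8 cells' 90th-percentile brightness under 279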;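 as to vesicle binding response: mean PE anti-B7-1 fluorescence of CD8+ cells relative to row control; 100% = QL9-loaded vesicles with DMSO vehicle in the same plate row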); settings: 2C mouse CD8+ T cells, at 7 µM, stronger effect = lower value; double positive events: measured here: CD8+/vesicle+ event percentage
[11] = biological target: Integrin beta-1 (Homo sapiens) + Integrin alpha-4 (Homo sapiens) (UniProt P13612+P05556); test: inhibition of HUTS-21 binding to VLA-4, pilot screen, VLA-4 allosteric modulator project, U937 cells, HUTS-21 mAb, flow cytometry, validation set (AID 2674;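 active = inhibition above 50%, about 3 SD of the validation set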;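 also: antibody binding induced by the VLA-4 ligand LDV present at three times its Kd; 0% = LDV ligand with antibody and no compound and 100% = antibody without LDV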); settings: HUTS-21 LIBS mAb binding, at 6.7 µM, stronger effect = higher value, binding induced by LDV ligand
[12] = superoxide lowering in aged yeast cells, pilot screen, validation compound set (AID 2706;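 active = superoxide response below 65% of plate, a cut near 3 SD across the whole screen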;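 also: yeast exposed to compound for one week at 30 degrees C before staining; 100% = mean of all compound wells on the same plate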); settings: S. cerevisiae aging, superoxide DHE fluorescence; at 10 µM; stronger effect = lower value
[13] = biological target: Beta-adrenergic receptor kinase 1 (Homo sapiens) (UniProt P25098); test: GRK2 binders displacing RNA aptamer, biochemical, validation, human GRK2, bead flow cytometry (AID 488806;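 active = aptamer binding inhibition above 30%, about 3 SD of noise from non-fluorescent compounds; inactive = inhibition at or below 30%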); settings: bead-bound GRK2, FAM-aptamer displacement, at 10 µM, stronger effect = higher value
[14] = biological target: Beta-2 adrenergic receptor (Homo sapiens) (UniProt P07550); test: beta2AR agonists driving receptor internalization, pilot screen, cell-based, FAP fluorogen, flow cytometry, validation set (AID 504459;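 active = percent response above 42, roughly 3 SD of non-fluorescent test compounds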;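 also: agonist-driven loss of surface beta2AR via internalization measured by FAP dye flow cytometry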); settings: Am2.2-beta2AR cells, FAP surface receptor flow cytometry; at 10 µM; stronger effect = higher value
[15] = biological target: AP-2 complex subunit beta (Homo sapiens) (UniProt P63010); test: inhibitors of arrestin peptide binding to AP2, pilot screen, biochemical, validation set, GST-AP2 beads, flow cytometry (AID 504541;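 active = inhibition above 54%, about 3 SD of non-fluorescent compounds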;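 also: AP2 carries R879A mutation and is captured from E. coli lysate; bead-bound FITC arrestin peptide fluorescence measuring arrestin peptide binding to AP2; 0% = DMSO wells and 100% = excess unlabeled arrestin peptide control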); settings: FITC arrestin peptide, at 10 µM, stronger effect = higher value, AP2 beta2 appendage fragment, R879A mutant
[16] = yeast V-ATPase proton transport modulators, S. cerevisiae, pHLuorin, HTS validation (AID 504600; in the data active = response above about 15%;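 also: plate controls were DMSO for no effect and reference compound for full effect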); settings: S. cerevisiae pHLuorin cytosolic pH, at 10 µM, stronger effect = higher value
[17] = tested on: anti-desmoglein-3 scFv antibody binding to human DSG3; test: inhibitors of anti-DSG3 scFv binding to DSG3, pilot screen, biochemical, validation compound set, bead-based, flow cytometry (AID 588368;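 active = binding below the plate cutoff, the plate median minus 3 SD, with a reading above zero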;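 also: signal is the median channel fluorescence of bead-bound GFP antibody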); settings: Protein G beads, DSG3-Fc, scFv-GFP binding, at 10 µM, stronger effect = lower value
[18] = inhibitors of fungal efflux pumps CDR1, CDR2, MDR1, pilot screen, validation compound set, multiplex, phenotypic (AID 588506;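 active = efflux inhibition above 0.42, the validation set average plus 4 SD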;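 also: Nile Red retained in cells so higher fluorescence means more efflux inhibition; 0 = negative control wells and 1 = enniatin B 25 µM full block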); settings: S. cerevisiae pump-expressing triplex, Nile Red efflux flow cytometry; at 10 µM; stronger effect = higher value; the pumps come from Candida albicans
[19] = biological target: ATP-binding cassette sub-family B member 6 (Homo sapiens) (UniProt Q9NP58); test: ABCB6 transporter inhibitors, pilot screen, K562-ABCB6 cells, flow cytometry, validation set (AID 588550;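 active = inhibition above the screen-wide mean plus 3 SD, about 51%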;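 also: 0% = DMSO wells and 100% = benzethonium chloride 70 µM positive control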); settings: K562-ABCB6 porphyrin accumulation, 1 h, at 10 µM, stronger effect = higher value
[20] = promoters of myeloid differentiation in arrested cells, primary screen, cell-based, GFP/MAC1 double positive, flow cytometry, validation set (AID 588685;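 active = differentiation response of at least 50%, scaled between solvent and reference control, from cells with both markers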;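 also: compound exposure lasts four days before antibody staining and flow analysis; 0% = DMSO wells and 100% = 5 µM fulvestrant positive control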); settings: ER-HoxA9 marrow cells, stronger effect = higher value, normalized: vehicle 0, fulvestrant 100
[21] = measured here: daughter cell gate
[22] = measured here: mother cell gate
[23] = measured here: daughter cell gate response
[24] = measured here: mother cell gate response

Chain of Beta-adrenergic receptor kinase 1 (Homo sapiens) (P25098 whole entry, looked up): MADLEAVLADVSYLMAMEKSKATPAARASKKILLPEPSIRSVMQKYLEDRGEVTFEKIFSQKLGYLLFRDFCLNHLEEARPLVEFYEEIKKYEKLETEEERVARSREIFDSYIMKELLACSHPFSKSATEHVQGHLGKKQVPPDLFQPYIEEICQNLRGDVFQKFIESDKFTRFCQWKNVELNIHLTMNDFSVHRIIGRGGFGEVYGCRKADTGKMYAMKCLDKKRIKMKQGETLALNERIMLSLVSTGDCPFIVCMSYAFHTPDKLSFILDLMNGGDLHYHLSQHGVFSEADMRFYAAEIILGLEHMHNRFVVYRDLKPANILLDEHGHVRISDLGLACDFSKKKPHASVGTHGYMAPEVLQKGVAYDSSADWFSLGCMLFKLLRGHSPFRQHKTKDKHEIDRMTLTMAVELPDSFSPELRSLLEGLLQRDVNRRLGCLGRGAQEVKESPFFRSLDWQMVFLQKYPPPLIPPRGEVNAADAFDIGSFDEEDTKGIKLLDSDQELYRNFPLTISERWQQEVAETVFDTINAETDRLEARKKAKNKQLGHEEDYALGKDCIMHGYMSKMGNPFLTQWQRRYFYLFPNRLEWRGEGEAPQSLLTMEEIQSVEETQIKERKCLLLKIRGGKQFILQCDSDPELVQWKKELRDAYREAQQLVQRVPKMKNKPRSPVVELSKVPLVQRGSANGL
Chain of Integrin beta-1 (Homo sapiens) + Integrin alpha-4 (Homo sapiens) (P05556 whole entry, looked up): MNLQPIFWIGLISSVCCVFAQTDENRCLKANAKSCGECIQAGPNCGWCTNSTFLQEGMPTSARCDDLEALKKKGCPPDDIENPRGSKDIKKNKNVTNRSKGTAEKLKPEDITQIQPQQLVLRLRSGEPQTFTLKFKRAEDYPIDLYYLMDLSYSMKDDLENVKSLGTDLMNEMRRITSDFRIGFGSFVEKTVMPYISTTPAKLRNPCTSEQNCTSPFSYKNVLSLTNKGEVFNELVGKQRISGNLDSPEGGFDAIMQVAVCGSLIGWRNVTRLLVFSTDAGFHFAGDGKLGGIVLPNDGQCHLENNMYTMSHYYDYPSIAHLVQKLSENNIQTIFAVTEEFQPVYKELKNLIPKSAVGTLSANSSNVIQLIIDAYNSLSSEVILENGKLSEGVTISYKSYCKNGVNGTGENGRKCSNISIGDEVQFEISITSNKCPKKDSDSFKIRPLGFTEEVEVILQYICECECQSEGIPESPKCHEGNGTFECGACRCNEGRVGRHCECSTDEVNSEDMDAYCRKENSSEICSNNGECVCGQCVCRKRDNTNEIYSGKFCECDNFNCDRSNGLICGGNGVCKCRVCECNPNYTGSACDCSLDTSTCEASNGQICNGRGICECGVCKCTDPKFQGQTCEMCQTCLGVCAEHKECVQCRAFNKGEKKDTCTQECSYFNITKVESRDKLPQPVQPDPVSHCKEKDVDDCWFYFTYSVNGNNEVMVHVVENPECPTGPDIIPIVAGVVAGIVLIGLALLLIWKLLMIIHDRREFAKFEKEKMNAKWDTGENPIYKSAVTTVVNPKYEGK
Chain of Integrin beta-1 (Homo sapiens) + Integrin alpha-4 (Homo sapiens) (P13612 whole entry, looked up): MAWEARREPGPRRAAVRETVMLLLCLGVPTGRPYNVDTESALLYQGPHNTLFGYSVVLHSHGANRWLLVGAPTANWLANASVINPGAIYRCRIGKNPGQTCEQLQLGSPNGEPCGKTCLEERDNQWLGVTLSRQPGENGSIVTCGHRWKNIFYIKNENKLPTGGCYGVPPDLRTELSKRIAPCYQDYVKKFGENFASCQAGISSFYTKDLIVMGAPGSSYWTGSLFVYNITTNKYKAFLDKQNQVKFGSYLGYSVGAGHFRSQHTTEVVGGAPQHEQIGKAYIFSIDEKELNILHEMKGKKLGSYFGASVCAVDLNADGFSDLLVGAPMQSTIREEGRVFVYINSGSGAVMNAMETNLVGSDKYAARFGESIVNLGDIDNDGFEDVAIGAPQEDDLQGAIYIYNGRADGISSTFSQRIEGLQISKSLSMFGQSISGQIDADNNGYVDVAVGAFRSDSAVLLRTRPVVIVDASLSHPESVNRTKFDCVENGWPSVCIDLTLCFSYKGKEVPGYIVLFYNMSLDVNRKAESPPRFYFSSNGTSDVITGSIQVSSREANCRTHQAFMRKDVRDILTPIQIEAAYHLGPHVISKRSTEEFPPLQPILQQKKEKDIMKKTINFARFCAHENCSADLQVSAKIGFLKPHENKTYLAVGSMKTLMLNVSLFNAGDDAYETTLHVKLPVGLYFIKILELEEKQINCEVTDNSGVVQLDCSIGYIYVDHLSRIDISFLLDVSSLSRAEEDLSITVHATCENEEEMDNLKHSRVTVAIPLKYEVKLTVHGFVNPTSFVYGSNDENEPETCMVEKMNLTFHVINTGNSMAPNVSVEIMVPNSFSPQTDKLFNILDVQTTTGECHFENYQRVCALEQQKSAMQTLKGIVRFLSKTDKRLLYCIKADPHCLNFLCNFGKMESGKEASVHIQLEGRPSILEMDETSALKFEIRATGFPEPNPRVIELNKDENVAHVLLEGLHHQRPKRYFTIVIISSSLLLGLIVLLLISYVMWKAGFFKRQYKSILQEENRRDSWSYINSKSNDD
Chain of ATP-binding cassette sub-family B member 6 (Homo sapiens) (Q9NP58 whole entry, looked up): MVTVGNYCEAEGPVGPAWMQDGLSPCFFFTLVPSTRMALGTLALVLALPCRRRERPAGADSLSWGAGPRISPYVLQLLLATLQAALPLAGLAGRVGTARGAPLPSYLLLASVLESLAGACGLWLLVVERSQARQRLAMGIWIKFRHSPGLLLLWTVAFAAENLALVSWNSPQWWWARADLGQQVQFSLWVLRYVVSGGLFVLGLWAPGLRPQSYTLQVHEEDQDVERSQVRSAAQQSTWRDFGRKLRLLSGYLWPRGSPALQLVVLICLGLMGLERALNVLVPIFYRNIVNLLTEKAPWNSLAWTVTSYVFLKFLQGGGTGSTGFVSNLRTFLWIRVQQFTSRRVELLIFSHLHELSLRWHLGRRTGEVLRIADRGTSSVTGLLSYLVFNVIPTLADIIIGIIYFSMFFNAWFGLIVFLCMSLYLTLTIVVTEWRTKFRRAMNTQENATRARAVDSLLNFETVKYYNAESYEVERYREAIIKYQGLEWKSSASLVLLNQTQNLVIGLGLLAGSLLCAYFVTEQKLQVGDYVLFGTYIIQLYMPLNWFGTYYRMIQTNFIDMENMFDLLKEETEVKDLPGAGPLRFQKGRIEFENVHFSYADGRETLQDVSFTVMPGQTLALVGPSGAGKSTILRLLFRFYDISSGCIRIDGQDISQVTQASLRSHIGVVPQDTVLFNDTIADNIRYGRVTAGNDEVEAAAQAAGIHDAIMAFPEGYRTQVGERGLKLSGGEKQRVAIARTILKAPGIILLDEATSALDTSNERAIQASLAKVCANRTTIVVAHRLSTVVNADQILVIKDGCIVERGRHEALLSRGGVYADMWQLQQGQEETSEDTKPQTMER
Chain of Beta-2 adrenergic receptor (Homo sapiens) (P07550 whole entry, looked up): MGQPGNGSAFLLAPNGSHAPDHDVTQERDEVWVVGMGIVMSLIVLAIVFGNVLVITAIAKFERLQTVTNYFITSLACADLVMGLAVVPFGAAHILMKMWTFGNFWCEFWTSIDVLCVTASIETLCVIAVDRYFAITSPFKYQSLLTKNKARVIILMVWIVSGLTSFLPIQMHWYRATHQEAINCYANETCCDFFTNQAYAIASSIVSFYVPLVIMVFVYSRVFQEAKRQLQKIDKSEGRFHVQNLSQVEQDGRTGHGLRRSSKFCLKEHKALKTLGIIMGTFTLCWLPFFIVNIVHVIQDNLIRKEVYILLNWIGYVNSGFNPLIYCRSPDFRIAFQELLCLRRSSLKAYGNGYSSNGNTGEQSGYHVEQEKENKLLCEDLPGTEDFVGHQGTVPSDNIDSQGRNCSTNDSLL
Chain of AP-2 complex subunit beta (Homo sapiens) (P63010 whole entry, looked up, the tested form may be a part, one chain of several): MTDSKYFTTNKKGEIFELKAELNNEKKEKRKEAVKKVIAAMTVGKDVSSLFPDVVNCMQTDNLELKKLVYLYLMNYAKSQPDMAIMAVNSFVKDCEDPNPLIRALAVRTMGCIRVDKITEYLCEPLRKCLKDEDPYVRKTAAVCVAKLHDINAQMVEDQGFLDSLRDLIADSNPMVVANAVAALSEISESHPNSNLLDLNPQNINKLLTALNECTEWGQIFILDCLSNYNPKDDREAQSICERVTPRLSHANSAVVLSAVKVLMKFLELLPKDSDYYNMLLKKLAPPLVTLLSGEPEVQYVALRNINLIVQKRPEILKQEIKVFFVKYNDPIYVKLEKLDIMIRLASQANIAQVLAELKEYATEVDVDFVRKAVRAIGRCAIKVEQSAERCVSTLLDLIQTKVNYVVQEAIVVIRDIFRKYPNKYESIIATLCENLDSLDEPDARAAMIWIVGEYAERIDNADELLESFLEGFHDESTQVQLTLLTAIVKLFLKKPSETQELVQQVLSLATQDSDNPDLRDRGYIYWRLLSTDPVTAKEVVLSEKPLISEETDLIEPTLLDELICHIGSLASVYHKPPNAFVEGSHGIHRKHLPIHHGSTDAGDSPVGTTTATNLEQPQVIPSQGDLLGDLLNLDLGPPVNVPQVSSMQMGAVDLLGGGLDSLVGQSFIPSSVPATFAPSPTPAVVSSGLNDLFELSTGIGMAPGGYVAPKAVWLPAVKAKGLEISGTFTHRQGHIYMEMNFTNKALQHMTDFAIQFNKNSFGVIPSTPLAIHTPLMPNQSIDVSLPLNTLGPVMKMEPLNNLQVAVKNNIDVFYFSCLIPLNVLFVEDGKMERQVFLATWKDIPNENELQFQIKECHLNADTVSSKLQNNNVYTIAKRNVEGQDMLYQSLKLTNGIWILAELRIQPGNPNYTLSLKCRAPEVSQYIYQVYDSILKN

CC(=O)Nc1ccc(S(=O)(=O)c2ccc(N)cc2)cc1
101%: GFP response vs DMSO [6, 21] | GFP response, % of DMSO [9, 21]
102%: GFP response, % of DMSO [9, 22]
103%: GFP response relative to DMSO [7, 23]
inactive: percent of DMSO control GFP [1] 97.9% | GFP response vs DMSO [2] 126% | GFP response vs DMSO [4] 77.6% | GFP response, % of DMSO [5] 85.4% | GFP response vs DMSO [6] 103% | GFP response relative to DMSO [7] 105% | GFP response vs DMSO [8] 102% | GFP response, % of DMSO [9] 102% | vesicle binding response [10] 203% | inhibition [11] 17.1% | superoxide response (% of plate) [12] 110% | aptamer binding inhibition [13] 0% | response [14] -3.74% | inhibition [15] -5.82% | response [16] -1.44% | binding (% of control) [17] 101% | efflux inhibition (fraction of control) [18] 0.05 | inhibition [19] 8% | differentiation response [20] 9.01%
104%: GFP response vs DMSO [6, 22]
62.6%: double positive events [10]
active: percent response of DMSO control [3] 136%
106%: GFP response relative to DMSO [7, 24]

N=c1nc(N2CCCCC2)cc(N)n1O
97.4%: GFP response vs DMSO [6, 21] | GFP response vs DMSO [6, 22]
99.7%: GFP response, % of DMSO [9, 22]
103%: GFP response, % of DMSO [9, 21]
101%: GFP response relative to DMSO [7, 23]
99.3%: GFP response relative to DMSO [7, 24]
59.7%: double positive events [10]
inactive: percent of DMSO control GFP [1] 90.9% | percent response of DMSO control [3] 107% | GFP response vs DMSO [4] 86.4% | GFP response, % of DMSO [5] 90.1% | GFP response vs DMSO [6] 97.4% | GFP response relative to DMSO [7] 101% | GFP response vs DMSO [8] 98.3% | GFP response, % of DMSO [9] 99.7% | vesicle binding response [10] 117% | inhibition [11] 16.2% | superoxide response (% of plate) [12] 89.4% | aptamer binding inhibition [13] 2% | response [14] -8.64% | inhibition [15] 33.9% | response [16] -5.96% | binding (% of control) [17] 98.5% | efflux inhibition (fraction of control) [18] 0.37 | differentiation response [20] 8.19%
active: GFP response vs DMSO [2] 143% | inhibition [19] 115%

O=C(O)CCNC(=O)c1ccccc1
97.5%: GFP response vs DMSO [6, 21]
active: GFP response vs DMSO [2] 151% | efflux inhibition (fraction of control) [18] 0.52 | inhibition [19] 112%
inactive: percent of DMSO control GFP [1] 90% | percent response of DMSO control [3] 101% | GFP response vs DMSO [4] 82% | GFP response, % of DMSO [5] 91% | GFP response vs DMSO [6] 98.7% | GFP response relative to DMSO [7] 103% | GFP response vs DMSO [8] 102% | GFP response, % of DMSO [9] 97.8% | vesicle binding response [10] 186% | inhibition [11] -4.21% | superoxide response (% of plate) [12] 94.8% | aptamer binding inhibition [13] 3% | response [14] 3.62% | inhibition [15] 47.5% | response [16] -1.09% | binding (% of control) [17] 98.7% | differentiation response [20] 26.2%
98.3%: GFP response, % of DMSO [9, 21]
65.7%: double positive events [10]
102%: GFP response relative to DMSO [7, 23]
98.1%: GFP response vs DMSO [6, 22]
98%: GFP response, % of DMSO [9, 22]
103%: GFP response relative to DMSO [7, 24]

O=c1cc(-c2ccccc2)oc2cc(OCc3ccccc3)cc(O)c12
105%: GFP response, % of DMSO [9, 21]
active: GFP response vs DMSO [2] 140% | efflux inhibition (fraction of control) [18] 0.59
98.6%: GFP response vs DMSO [6, 21]
99.3%: GFP response relative to DMSO [7, 24]
98.7%: GFP response vs DMSO [6, 22]
103%: GFP response, % of DMSO [9, 22]
inactive: percent of DMSO control GFP [1] 91.7% | percent response of DMSO control [3] 108% | GFP response vs DMSO [4] 84.2% | GFP response, % of DMSO [5] 85.9% | GFP response vs DMSO [6] 98.2% | GFP response relative to DMSO [7] 99.2% | GFP response vs DMSO [8] 100% | GFP response, % of DMSO [9] 104% | vesicle binding response [10] 139% | inhibition [11] -16.8% | superoxide response (% of plate) [12] 88.6% | aptamer binding inhibition [13] 0% | response [14] -12.6% | inhibition [15] 30.1% | response [16] -0.61% | binding (% of control) [17] 100% | inhibition [19] 0% | differentiation response [20] 5.73%
62.5%: double positive events [10]
97.6%: GFP response relative to DMSO [7, 23]

O=C(O)Cc1ccc(-c2ccccc2)cc1
65.8%: double positive events [10]
inactive: percent of DMSO control GFP [1] 89.4% | GFP response vs DMSO [2] 96.3% | percent response of DMSO control [3] 65.4% | GFP response, % of DMSO [5] 76.9% | GFP response vs DMSO [6] 96.5% | GFP response relative to DMSO [7] 115% | GFP response vs DMSO [8] 102% | GFP response, % of DMSO [9] 102% | vesicle binding response [10] 5570% | inhibition [11] 2.3% | superoxide response (% of plate) [12] 118% | aptamer binding inhibition [13] 3% | response [14] 2.38% | inhibition [15] 22.4% | response [16] -1.1% | binding (% of control) [17] 99.5% | efflux inhibition (fraction of control) [18] -0.42 | inhibition [19] 8% | differentiation response [20] -24.8%
91.5%: GFP response, % of DMSO [9, 21]
114%: GFP response relative to DMSO [7, 24]
93.3%: GFP response vs DMSO [6, 21]
116%: GFP response relative to DMSO [7, 23]
95.9%: GFP response vs DMSO [6, 22]
active: GFP response vs DMSO [4] 196%
103%: GFP response, % of DMSO [9, 22]

CC12COC3(C(=O)Nc4ccc(F)cc4)CC1CCC32C (stereo unspecified)
65.7%: double positive events [10]
inactive: percent of DMSO control GFP [1] 94.2% | GFP response vs DMSO [2] 126% | percent response of DMSO control [3] 107% | GFP response vs DMSO [4] 73.7% | GFP response, % of DMSO [5] 85.9% | vesicle binding response [10] 157% | inhibition [11] 8.4% | superoxide response (% of plate) [12] 99.2% | aptamer binding inhibition [13] 1% | response [14] -12.6% | inhibition [15] -2.28% | response [16] -3.14% | binding (% of control) [17] 102% | efflux inhibition (fraction of control) [18] 0.3 | inhibition [19] 10% | differentiation response [20] -1.64%

Cc1ccc(C(=O)COC(=O)c2cnccn2)cc1[N+](=O)[O-]
58.1%: double positive events [10]
inactive: percent of DMSO control GFP [1] 99.1% | GFP response vs DMSO [2] 99.6% | percent response of DMSO control [3] 110% | GFP response vs DMSO [4] 82% | GFP response, % of DMSO [5] 82.5% | vesicle binding response [10] 226% | inhibition [11] -18.2% | superoxide response (% of plate) [12] 97.6% | aptamer binding inhibition [13] 4% | response [14] -3.42% | inhibition [15] -6.78% | response [16] -1.08% | binding (% of control) [17] 103% | efflux inhibition (fraction of control) [18] 0.01 | inhibition [19] 12% | differentiation response [20] -21.6%

Cn1c(SCC(=O)c2ccccc2)nnc1-c1ccncc1
inactive: percent of DMSO control GFP [1] 99% | GFP response vs DMSO [2] 103% | percent response of DMSO control [3] 99.6% | GFP response vs DMSO [4] 112% | GFP response, % of DMSO [5] 107% | vesicle binding response [10] 157% | inhibition [11] 0.59% | superoxide response (% of plate) [12] 105% | aptamer binding inhibition [13] 6% | response [14] -27.9% | inhibition [15] 4.51% | response [16] -4.48% | binding (% of control) [17] 99.2% | efflux inhibition (fraction of control) [18] -0.04 | inhibition [19] 2% | differentiation response [20] 0.92%
61.9%: double positive events [10]
